# Laboratory results as given in publication PMC7862700, “An all-to-all approach to the identification of sequence-specific readers for epigenetic DNA modifications on cytosine”.
# Key:
# Experiment in all cases: DAPPL (digital affinity profiling via proximity ligation, sequencing); 10 mM Tris-HCl pH 7.5, 50 mM NaCl, 1 mM DTT, 4% glycerol, room temperature, 30 min; GST-TFs on glutathione beads, 16-mer random dsDNA library, 0.1% formaldehyde crosslink after washing; high values mean tight binding
# [1] = biological target: T1, FEV (Homo sapiens, UniProt Q99581 1-238); settings: protein: recombinant; tags: N-terminal GST; dsDNA, one strand shown
# T1 sequence: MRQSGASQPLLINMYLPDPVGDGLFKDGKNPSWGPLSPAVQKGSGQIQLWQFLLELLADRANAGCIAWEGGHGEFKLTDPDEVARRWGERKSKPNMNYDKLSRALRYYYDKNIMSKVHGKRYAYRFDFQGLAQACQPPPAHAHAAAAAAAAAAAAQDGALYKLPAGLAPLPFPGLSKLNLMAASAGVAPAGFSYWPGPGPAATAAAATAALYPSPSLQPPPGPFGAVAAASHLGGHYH
# How it was run: (§1)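 A tag-only sample was pooled with DNA-barcoded human transcription factors that had been expressed in yeast as GST fusions and captured on glutathione beads. The pools were incubated for 30 min at room temperature with 200 nmole of a random double-stranded 16-mer DNA library in Tris/NaCl/DTT/glycerol buffer, then washed, crosslinked with 0.1% formaldehyde, proximity-ligated (BsaI/T4 ligase, 1 h, 37 °C), PCR-amplified and sequenced on an Illumina NextSeq500. Binding signal is each hexamer's read frequency for a factor divided by its frequency for the tag-only sample.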
# [2] = biological target: ETV5 (Homo sapiens, UniProt P41161 1-510); settings: protein: recombinant; tags: N-terminal GST; dsDNA, one strand shown
# How it was run: as §1
# [3] = biological target: HSF1 (Homo sapiens, UniProt Q00613 1-529); settings: protein: recombinant; tags: N-terminal GST; chain copies: 3; dsDNA, one strand shown
# How it was run: as §1
# [4] = biological target: T2, SPIC (Homo sapiens, UniProt Q8N5J4 1-248); settings: protein: recombinant; tags: N-terminal GST; dsDNA, one strand shown
# T2 sequence: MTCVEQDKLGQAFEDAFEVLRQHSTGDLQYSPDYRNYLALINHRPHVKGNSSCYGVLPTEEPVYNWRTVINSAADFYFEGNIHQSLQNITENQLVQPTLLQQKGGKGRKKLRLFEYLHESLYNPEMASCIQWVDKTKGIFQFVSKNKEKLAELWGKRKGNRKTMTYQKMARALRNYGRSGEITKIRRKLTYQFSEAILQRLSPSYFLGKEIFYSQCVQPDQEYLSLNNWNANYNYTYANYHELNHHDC
# How it was run: as §1
# [5] = biological target: ELF4 (Homo sapiens, UniProt Q99607 1-663); settings: protein: recombinant; tags: N-terminal GST; dsDNA, one strand shown
# How it was run: as §1
# [6] = biological target: T3, ELK4 (Homo sapiens, UniProt P28324-2 1-405); settings: protein: recombinant; tags: N-terminal GST; dsDNA, one strand shown
# T3 sequence: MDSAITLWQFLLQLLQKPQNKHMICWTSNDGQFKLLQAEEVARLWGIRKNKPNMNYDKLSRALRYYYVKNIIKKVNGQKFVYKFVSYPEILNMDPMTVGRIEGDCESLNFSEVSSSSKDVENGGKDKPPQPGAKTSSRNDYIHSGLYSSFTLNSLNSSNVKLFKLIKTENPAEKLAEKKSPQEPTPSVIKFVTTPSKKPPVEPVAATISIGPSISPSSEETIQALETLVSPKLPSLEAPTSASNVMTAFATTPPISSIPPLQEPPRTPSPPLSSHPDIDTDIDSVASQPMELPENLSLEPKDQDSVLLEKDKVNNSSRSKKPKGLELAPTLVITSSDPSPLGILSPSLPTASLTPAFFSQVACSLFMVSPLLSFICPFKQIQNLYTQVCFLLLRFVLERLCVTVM
# How it was run: as §1
# [7] = biological target: T4, ETV2 (Homo sapiens, UniProt O00321 1-342); settings: protein: recombinant; tags: N-terminal GST; dsDNA, one strand shown
# T4 sequence: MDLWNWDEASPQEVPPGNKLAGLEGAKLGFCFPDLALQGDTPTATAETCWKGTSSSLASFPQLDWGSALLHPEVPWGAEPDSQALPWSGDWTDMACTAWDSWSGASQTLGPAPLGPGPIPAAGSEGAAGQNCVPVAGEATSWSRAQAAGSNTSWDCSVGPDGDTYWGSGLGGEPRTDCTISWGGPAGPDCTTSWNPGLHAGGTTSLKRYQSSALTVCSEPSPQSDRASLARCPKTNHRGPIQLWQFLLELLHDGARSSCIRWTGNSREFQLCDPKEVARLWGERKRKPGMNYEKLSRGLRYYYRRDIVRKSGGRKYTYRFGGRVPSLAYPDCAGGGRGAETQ
# How it was run: as §1
# [8] = biological target: T5, ELF3 (Homo sapiens, UniProt P78545 1-371); settings: protein: recombinant; tags: N-terminal GST; dsDNA, one strand shown
# T5 sequence: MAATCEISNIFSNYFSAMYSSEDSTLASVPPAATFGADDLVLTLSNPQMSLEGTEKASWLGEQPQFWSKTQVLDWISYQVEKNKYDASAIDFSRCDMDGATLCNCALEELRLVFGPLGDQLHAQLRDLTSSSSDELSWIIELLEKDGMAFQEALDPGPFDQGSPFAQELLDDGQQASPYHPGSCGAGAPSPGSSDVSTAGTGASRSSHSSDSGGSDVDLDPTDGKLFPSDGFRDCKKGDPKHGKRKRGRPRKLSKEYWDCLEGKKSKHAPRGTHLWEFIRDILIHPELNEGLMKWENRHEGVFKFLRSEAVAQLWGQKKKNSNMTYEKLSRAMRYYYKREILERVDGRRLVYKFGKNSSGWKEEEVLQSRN
# How it was run: as §1
# [9] = biological target: CRX (Homo sapiens, UniProt O43186 1-299); settings: protein: recombinant; tags: N-terminal GST; dsDNA, one strand shown
# How it was run: as §1
# [10] = biological target: ETV1 (Homo sapiens, UniProt P50549 1-477); settings: protein: recombinant; tags: N-terminal GST; dsDNA, one strand shown
# How it was run: as §1
# [11] = biological target: T6, ERF (Homo sapiens, UniProt P50548 1-548); settings: protein: recombinant; tags: N-terminal GST; dsDNA, one strand shown
# T6 sequence: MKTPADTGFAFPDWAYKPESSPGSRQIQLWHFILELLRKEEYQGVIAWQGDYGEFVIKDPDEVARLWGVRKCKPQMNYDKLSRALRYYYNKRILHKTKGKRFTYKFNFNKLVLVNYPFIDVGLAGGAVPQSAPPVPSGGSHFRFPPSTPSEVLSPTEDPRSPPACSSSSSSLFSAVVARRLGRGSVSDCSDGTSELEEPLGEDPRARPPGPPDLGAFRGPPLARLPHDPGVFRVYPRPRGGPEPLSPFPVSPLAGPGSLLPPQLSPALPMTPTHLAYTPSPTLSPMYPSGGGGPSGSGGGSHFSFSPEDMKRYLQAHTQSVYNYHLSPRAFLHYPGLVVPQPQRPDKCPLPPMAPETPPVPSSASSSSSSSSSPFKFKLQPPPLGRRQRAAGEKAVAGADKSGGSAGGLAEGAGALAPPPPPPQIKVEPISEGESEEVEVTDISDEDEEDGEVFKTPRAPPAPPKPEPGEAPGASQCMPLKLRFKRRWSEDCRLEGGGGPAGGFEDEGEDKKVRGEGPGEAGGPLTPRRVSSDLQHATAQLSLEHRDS
# How it was run: as §1
# [12] = biological target: T7, ETV3L (Homo sapiens, UniProt Q6ZN32 1-361); settings: protein: recombinant; tags: N-terminal GST; dsDNA, one strand shown
# T7 sequence: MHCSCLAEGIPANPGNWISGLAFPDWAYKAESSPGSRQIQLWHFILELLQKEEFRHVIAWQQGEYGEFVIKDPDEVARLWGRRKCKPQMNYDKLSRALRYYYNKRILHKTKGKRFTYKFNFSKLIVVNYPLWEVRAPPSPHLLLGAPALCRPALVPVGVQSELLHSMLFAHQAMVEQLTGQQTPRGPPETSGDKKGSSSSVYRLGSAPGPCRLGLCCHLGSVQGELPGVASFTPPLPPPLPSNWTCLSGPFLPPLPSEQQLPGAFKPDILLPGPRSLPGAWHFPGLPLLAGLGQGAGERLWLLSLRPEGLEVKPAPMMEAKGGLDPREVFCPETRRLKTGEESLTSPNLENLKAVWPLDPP
# How it was run: as §1
# [13] = biological target: T8, ETS2 (Homo sapiens, UniProt P15036 1-469); settings: protein: recombinant; tags: N-terminal GST; dsDNA, one strand shown
# T8 sequence: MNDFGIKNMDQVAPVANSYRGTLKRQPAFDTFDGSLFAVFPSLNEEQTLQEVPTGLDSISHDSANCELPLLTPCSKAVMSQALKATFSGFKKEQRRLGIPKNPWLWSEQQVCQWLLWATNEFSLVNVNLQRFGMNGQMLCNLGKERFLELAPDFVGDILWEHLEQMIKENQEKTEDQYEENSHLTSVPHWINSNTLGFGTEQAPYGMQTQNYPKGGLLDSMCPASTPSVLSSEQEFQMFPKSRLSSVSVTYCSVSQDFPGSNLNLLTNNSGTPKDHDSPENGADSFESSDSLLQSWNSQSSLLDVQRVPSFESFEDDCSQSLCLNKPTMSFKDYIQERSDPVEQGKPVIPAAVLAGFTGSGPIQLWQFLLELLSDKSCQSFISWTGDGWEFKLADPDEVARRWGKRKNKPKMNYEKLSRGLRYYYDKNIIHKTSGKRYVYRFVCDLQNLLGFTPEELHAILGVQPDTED
# How it was run: as §1
# [14] = biological target: T9, SPDEF (Homo sapiens, UniProt O95238 1-335); settings: protein: recombinant; tags: N-terminal GST; dsDNA, one strand shown
# T9 sequence: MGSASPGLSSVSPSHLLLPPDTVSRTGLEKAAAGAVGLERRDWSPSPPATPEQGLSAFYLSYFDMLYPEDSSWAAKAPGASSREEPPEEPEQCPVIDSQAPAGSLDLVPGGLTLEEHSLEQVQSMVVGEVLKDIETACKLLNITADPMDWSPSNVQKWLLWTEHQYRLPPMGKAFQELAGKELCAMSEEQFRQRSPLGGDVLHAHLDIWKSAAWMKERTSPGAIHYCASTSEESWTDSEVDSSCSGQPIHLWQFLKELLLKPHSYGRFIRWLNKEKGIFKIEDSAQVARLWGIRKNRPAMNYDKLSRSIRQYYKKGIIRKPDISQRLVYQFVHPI
# How it was run: as §1
# [15] = biological target: T10, ETV7 (Homo sapiens, UniProt Q9Y603 1-341); settings: protein: recombinant; tags: N-terminal GST; dsDNA, one strand shown
# T10 sequence: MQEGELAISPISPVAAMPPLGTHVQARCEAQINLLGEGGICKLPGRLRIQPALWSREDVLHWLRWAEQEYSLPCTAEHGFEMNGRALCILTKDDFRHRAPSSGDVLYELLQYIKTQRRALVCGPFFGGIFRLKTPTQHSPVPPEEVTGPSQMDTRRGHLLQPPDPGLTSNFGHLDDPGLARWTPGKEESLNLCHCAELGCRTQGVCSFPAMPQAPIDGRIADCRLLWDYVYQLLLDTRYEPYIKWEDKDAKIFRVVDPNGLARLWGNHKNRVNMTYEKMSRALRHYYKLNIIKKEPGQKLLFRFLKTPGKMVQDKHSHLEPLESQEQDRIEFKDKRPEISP
# How it was run: as §1
# [16] = biological target: T11, ELF5 (Homo sapiens, UniProt Q9UKW6-2 1-255); settings: protein: recombinant; tags: N-terminal GST; dsDNA, one strand shown
# T11 sequence: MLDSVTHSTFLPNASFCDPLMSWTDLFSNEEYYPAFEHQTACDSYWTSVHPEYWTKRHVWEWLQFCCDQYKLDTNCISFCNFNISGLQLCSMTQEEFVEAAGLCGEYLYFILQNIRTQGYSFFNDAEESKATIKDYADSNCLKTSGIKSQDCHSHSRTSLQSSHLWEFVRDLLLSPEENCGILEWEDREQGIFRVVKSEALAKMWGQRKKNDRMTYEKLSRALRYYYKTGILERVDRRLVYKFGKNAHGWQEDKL
# How it was run: as §1
# [17] = biological target: T12, ETV3 (Homo sapiens, UniProt P41162-2 1-143); settings: protein: recombinant; tags: N-terminal GST; dsDNA, one strand shown
# T12 sequence: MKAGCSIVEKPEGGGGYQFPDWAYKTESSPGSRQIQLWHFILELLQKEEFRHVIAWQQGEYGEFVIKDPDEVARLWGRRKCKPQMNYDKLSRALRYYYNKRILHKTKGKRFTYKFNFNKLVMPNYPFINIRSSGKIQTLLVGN
# How it was run: as §1
# [18] = biological target: ETV6 (Homo sapiens, UniProt P41212 1-452); settings: protein: recombinant; tags: N-terminal GST; dsDNA, one strand shown
# How it was run: as §1
# Chain of CRX (O43186 whole entry): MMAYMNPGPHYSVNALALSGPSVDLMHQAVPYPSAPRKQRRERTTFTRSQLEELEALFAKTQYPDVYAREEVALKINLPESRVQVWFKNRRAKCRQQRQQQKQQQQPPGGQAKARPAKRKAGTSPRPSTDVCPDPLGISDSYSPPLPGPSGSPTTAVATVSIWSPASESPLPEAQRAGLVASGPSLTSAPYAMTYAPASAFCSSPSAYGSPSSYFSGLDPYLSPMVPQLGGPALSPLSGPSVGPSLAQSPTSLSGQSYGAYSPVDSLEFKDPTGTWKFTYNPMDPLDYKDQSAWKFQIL
# Chain of ELF4 (Q99607 whole entry): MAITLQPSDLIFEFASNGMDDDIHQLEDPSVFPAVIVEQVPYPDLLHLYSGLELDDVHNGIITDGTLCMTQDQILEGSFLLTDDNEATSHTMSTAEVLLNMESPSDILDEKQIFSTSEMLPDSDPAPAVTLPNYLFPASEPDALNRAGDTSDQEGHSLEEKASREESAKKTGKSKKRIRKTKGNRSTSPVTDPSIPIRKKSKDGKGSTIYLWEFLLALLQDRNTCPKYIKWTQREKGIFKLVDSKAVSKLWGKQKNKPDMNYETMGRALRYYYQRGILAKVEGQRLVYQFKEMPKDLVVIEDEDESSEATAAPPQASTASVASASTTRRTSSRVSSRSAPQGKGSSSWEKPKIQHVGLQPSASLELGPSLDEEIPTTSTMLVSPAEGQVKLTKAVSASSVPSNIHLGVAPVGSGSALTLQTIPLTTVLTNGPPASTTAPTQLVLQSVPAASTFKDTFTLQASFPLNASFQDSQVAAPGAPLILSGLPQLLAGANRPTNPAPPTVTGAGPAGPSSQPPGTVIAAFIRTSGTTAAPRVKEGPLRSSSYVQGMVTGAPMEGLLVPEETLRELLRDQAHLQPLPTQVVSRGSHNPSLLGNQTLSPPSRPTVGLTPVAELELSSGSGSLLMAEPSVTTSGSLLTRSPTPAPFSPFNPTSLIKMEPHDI
# Chain of HSF1 (Q00613 whole entry): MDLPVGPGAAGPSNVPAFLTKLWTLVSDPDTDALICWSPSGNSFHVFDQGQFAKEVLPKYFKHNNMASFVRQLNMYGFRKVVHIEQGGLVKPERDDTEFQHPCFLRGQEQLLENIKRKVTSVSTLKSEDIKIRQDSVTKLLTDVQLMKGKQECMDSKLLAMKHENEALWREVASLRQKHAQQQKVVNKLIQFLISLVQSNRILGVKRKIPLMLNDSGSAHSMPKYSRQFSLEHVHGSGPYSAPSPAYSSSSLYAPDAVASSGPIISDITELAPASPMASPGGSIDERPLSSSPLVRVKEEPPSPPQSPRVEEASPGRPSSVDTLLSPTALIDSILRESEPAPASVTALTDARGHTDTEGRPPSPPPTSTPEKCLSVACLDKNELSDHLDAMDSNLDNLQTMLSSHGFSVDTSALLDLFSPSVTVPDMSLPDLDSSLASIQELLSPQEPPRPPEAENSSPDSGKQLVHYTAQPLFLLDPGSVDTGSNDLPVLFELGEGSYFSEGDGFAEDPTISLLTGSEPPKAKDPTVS
# Chain of ETV5 (P41161 whole entry): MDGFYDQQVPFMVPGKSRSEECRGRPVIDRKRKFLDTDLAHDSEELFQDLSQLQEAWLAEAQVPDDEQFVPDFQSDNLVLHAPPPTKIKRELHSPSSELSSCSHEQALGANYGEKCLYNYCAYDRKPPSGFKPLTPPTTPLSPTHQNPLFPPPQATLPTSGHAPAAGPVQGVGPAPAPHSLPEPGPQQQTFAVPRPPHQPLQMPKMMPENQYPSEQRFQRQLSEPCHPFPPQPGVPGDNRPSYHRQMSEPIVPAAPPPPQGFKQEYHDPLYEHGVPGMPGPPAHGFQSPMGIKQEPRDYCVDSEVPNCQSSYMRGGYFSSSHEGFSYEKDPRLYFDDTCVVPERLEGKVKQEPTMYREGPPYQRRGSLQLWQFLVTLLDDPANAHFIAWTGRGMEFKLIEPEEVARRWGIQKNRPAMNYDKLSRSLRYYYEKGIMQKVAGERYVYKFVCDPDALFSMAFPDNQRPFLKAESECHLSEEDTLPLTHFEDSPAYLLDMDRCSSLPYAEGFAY
# Chain of ETV1 (P50549 whole entry): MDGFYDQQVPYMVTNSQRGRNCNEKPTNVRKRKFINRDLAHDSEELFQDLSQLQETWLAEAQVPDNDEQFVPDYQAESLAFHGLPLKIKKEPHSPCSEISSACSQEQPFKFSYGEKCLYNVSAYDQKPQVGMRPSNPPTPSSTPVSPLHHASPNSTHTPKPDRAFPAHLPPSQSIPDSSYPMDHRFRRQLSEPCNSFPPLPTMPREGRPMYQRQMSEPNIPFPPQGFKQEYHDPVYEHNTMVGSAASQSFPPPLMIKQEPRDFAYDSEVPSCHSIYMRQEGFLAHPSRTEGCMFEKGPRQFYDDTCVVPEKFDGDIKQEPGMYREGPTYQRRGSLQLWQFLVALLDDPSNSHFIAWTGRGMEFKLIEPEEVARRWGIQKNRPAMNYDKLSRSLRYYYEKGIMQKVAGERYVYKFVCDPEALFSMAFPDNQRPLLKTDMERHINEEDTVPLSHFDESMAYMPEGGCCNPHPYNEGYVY
# Chain of ETV6 (P41212 whole entry): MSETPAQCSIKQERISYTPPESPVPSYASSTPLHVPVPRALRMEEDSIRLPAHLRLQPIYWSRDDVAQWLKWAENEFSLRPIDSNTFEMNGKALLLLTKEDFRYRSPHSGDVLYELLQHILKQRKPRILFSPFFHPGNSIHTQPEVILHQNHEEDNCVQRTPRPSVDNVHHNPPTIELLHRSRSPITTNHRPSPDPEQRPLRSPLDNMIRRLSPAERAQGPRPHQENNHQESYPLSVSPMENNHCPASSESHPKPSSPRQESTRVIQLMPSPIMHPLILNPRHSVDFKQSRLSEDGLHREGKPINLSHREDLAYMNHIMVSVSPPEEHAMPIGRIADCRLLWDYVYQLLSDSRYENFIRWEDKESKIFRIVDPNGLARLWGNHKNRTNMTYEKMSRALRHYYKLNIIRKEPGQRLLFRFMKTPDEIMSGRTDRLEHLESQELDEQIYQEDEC
sequence,measurement,setting,value
CCGAGC,binding signal,[1],"1.18 fold enrichment (6-mer frequency, TF over GST control)"
same,binding signal,[2],"1.14 fold enrichment (6-mer frequency, TF over GST control)"
same,binding signal,[3],"1.13 fold enrichment (6-mer frequency, TF over GST control)"
same,binding signal,[4],"1.26 fold enrichment (6-mer frequency, TF over GST control)"
same,binding signal,[5],"1.09 fold enrichment (6-mer frequency, TF over GST control)"
same,binding signal,[6],"1.09 fold enrichment (6-mer frequency, TF over GST control)"
same,binding signal,[7],"1.35 fold enrichment (6-mer frequency, TF over GST control)"
same,binding signal,[8],"1.23 fold enrichment (6-mer frequency, TF over GST control)"
same,binding signal,[9],"1.01 fold enrichment (6-mer frequency, TF over GST control)"
same,binding signal,[10],"1.02 fold enrichment (6-mer frequency, TF over GST control)"
same,binding signal,[11],"1.17 fold enrichment (6-mer frequency, TF over GST control)"
same,binding signal,[12],"1.1 fold enrichment (6-mer frequency, TF over GST control)"
same,binding signal,[13],"1.17 fold enrichment (6-mer frequency, TF over GST control)"
same,binding signal,[14],"1.06 fold enrichment (6-mer frequency, TF over GST control)"
same,binding signal,[15],"1.15 fold enrichment (6-mer frequency, TF over GST control)"
same,binding signal,[16],"1.12 fold enrichment (6-mer frequency, TF over GST control)"
same,binding signal,[17],"1.04 fold enrichment (6-mer frequency, TF over GST control)"
same,binding signal,[18],"1.13 fold enrichment (6-mer frequency, TF over GST control)"
